Where “and” joins values, the source holds several entries; their conditions need not be identical. Equal values may be shown once.

Test [1] addresses T1, Muscle, skeletal receptor tyrosine-protein kinase (Homo sapiens) (UniProt O15146).
T1 sequence (whole entry): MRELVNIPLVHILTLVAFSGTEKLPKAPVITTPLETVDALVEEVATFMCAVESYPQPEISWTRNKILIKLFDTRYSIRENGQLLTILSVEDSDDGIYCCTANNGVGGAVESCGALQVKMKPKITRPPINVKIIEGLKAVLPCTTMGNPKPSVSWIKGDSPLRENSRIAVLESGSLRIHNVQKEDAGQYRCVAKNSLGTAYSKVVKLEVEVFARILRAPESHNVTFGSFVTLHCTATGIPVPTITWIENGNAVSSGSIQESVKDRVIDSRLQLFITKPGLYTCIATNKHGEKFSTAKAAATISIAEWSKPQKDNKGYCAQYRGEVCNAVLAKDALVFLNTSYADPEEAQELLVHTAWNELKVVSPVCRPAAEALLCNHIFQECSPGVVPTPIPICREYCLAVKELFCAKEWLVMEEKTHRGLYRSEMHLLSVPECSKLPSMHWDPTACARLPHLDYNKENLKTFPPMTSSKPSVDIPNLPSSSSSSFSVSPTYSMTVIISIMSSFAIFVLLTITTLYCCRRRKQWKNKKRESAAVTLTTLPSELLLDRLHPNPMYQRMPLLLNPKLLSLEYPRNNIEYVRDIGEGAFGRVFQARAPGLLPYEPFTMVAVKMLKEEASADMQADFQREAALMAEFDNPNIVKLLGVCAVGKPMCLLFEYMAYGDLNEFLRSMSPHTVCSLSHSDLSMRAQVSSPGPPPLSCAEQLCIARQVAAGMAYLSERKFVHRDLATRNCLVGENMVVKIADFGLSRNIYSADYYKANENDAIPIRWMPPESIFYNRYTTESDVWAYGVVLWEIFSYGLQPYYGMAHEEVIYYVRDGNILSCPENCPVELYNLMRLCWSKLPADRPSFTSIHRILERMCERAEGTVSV
The following applies: at 1 µM.

In test [2] the target is Platelet-derived growth factor receptor alpha (Homo sapiens) (UniProt P16234). The following applies: at 0.1 µM.
Platelet-derived growth factor receptor alpha (Homo sapiens), sequence (P16234 whole entry): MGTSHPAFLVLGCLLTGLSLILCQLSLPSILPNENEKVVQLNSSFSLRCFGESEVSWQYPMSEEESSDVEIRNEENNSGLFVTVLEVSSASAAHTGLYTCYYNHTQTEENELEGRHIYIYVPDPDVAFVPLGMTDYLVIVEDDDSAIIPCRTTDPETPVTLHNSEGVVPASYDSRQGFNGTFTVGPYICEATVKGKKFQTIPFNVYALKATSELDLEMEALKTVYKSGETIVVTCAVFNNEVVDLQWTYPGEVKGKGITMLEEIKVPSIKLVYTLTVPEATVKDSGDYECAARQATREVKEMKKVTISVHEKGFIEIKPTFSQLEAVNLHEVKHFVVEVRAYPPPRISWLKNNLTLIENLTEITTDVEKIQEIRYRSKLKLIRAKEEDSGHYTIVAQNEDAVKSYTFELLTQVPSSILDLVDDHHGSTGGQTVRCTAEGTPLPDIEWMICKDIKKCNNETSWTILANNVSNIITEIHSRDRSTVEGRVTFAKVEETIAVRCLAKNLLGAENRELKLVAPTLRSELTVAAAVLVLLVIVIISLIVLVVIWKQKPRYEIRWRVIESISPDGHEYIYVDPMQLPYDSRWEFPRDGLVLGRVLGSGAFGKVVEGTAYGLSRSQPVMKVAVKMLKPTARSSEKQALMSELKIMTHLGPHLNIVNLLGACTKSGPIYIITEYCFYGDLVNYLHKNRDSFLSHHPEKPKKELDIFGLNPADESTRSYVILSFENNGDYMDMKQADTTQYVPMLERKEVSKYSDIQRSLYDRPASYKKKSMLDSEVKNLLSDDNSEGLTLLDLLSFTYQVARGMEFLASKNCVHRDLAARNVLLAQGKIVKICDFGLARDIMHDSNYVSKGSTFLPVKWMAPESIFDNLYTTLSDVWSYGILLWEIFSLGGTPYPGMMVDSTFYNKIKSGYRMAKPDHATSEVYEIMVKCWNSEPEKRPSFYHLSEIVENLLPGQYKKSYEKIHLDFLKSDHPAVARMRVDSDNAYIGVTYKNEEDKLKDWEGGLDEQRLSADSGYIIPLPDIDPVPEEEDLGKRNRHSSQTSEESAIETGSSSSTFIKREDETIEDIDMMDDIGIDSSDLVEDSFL
The target is the same in test [3]. The following applies: at 1 µM.
Test [4] concerns Platelet-derived growth factor receptor alpha (Homo sapiens), P16234 [D842V]. The following applies: at 0.1 µM.
The test system is the same in test [5]. The following applies: at 1 µM.
Test [6] relates to Platelet-derived growth factor receptor alpha (Homo sapiens), P16234 [T674I]. The following applies: at 0.1 µM.
Platelet-derived growth factor receptor alpha (Homo sapiens), P16234 [T674I], sequence (P16234 whole entry T674I): as the sequence (P16234 whole entry) above, with T674I counted along it
Test [7] has the same test system. The following applies: at 1 µM.
The test system of test [8] is Platelet-derived growth factor receptor alpha (Homo sapiens), P16234 [V561D]. The following applies: at 0.1 µM.
Platelet-derived growth factor receptor alpha (Homo sapiens), P16234 [V561D], sequence (P16234 whole entry V561D): as the sequence (P16234 whole entry) above, with V561D counted along it
Test [9] has the same test system. The following applies: at 1 µM.
The target in test [10] is Platelet-derived growth factor receptor beta (Homo sapiens) (UniProt P09619). The following applies: at 0.1 µM.
The target is the same in test [11]. The following applies: at 1 µM.
Test [12] concerns the target Tyrosine-protein kinase FRK (Homo sapiens) (UniProt P42685). The following applies: at 0.1 µM.
For test [13] the target is unchanged. The following applies: at 1 µM.
For test [14], the target named is Protein-tyrosine kinase 2-beta (Homo sapiens) (UniProt Q14289). The following applies: at 0.1 µM.
Test [15] shares this target. The following applies: at 1 µM.
The target in test [16] is Proto-oncogene tyrosine-protein kinase receptor Ret (Homo sapiens) (UniProt P07949). The following applies: at 0.1 µM.
Test [17] shares this target. The following applies: at 1 µM.
Test [18] deals with Proto-oncogene tyrosine-protein kinase receptor Ret (Homo sapiens), P07949 [V804L]. The following applies: at 0.1 µM.
Test [19] shares this test system. The following applies: at 1 µM.
Test [20] deals with Proto-oncogene tyrosine-protein kinase receptor Ret (Homo sapiens), P07949 [Y791F]. The following applies: at 0.1 µM.
Proto-oncogene tyrosine-protein kinase receptor Ret (Homo sapiens), P07949 [Y791F], sequence (P07949 whole entry Y791F): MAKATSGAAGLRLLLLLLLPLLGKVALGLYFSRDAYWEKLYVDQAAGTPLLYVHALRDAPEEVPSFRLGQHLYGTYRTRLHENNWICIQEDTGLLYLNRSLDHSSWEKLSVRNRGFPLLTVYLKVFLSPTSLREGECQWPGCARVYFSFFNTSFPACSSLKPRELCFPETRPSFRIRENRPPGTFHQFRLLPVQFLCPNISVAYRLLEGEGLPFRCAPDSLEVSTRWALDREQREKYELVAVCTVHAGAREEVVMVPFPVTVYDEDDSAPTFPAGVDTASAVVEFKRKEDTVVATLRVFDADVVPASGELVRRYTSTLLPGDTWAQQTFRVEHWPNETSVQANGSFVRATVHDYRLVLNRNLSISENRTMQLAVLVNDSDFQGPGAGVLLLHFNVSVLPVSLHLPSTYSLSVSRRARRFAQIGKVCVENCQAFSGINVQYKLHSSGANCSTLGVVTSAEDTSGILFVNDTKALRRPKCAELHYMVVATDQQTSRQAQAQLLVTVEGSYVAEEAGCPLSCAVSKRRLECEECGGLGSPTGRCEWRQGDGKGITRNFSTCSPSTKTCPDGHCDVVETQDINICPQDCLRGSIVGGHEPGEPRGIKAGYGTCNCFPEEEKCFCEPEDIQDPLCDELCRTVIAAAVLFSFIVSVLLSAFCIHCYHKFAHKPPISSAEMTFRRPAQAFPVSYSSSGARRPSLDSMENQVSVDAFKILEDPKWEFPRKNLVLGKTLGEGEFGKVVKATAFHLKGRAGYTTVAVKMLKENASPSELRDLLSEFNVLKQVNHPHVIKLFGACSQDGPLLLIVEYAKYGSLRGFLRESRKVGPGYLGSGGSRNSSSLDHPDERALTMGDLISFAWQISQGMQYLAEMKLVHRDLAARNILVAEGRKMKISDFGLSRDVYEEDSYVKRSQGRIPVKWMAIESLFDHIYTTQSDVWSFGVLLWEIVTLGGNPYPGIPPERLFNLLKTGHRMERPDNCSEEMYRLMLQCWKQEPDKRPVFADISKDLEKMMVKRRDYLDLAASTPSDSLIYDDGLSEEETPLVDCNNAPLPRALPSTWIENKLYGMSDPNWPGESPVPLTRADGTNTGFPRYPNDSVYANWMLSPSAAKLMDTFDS

Tyrosine-protein kinase FRK (Homo sapiens), sequence (P42685 whole entry): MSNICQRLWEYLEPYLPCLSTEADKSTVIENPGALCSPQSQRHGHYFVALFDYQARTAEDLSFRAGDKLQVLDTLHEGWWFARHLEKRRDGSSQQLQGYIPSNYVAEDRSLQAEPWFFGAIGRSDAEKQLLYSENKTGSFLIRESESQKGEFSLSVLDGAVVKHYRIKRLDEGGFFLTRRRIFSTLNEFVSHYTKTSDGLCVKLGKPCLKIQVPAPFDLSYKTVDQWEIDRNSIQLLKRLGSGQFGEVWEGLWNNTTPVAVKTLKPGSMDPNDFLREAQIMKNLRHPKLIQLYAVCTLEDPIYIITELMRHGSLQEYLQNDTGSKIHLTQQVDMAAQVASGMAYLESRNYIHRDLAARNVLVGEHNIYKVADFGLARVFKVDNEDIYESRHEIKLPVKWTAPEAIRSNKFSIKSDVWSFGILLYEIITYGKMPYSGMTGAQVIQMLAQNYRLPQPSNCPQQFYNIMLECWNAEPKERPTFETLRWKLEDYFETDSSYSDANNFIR

As to `Cc1c2ccc(N(C)c3ccnc(Nc4cccc(S(N)(=O)=O)c4)n3)cc2nn1C`, the inhibition in test [1] amounted to 5.12%; in test [2], 63.5%; in test [3] it was 86.5%; in [4], 13.9%; in [5], 57.9%; in test [6], 77%. In addition, the inhibition in [7] was found to be 96.5%; in test [8] it was 71.5%; in [9], 92.5%; in test [10] it was 53.9%; in [11], 79.2%; in [12], 10.4%. Also, the inhibition in test [13] turned out to be 46.1%; in [14], 10.9%; in [15] it was 39%; in test [16], 44.6%; in [17], 77.5%; in test [18] it was 10.1%. In addition, the inhibition stood at 37.3% in [19] and 60.6% in [20].
Take `N#Cc1cccc(Nc2ncc(-c3ccccc3)o2)c1`: the inhibition in [1] is 2.86%; in [2], 5.63%; in [3], 17%; in test [4], 1.11%; in test [5] it was 3.47%; in test [6], 6.26%. Moreover, the inhibition in [7] worked out at 36.3%; in test [8], 16.2%; in test [9], 36.8%; in test [10] it was 7.37%; in test [11], 26.1%; in test [12] it was 0.92%. Further, the inhibition came out at 3.54% in test [13]; 1.87% in [14]; 7.64% in [15]; 2.14% in [16]; 3.79% in test [17]; 0.71% in test [18]. For the same molecule, the inhibition is 14.4% in test [19] and 0.39% in test [20].
For `CCS(=O)(=O)c1ccc(OC)c(Nc2ncc(-c3cccc(C(C)=O)c3)o2)c1`, the inhibition was 4.06% in test [1]; 23.2% in test [2]; 68% in test [3]; 20.1% in [4]; 72.8% in [5]; 7.08% in test [6]. Besides, the inhibition in [7] was determined as 8.46%; in test [8], 22.1%; in [9], 68.2%; in test [10], 53.7%; in test [11], 84.3%; in test [12], 3.25%. The inhibition turned out to be 14.2% in test [13]; 5.43% in test [14]; 8.24% in [15]; 7.26% in [16]; 33.6% in test [17]; 5.03% in [18]. Also, the inhibition in [19] is 28.8%; in [20], 6.91%.
Take `Nc1nccc(-c2c(-c3ccc(F)cc3)ncn2C2CCNCC2)n1`: the inhibition in test [1] is 4.78% and 1.25%; in test [2], 1.26% and 2.55%; in test [3], 32.6% and 7.91%; in [4], 3.48% and 2.03%; in test [5], 9.35% and 6.11%; in test [6] it was -2.56% and 3.91%. Moreover, the inhibition in test [7] was 1.13% and 1.39%; in test [8] it was 4.62% and 3.92%; in test [9] it was 19.5% and 6.51%; in test [10] it was 3.91% and 1.3%; in [11], 32% and 25.6%; in [12], 0.53% and 0.26%. In addition, the inhibition in [13] is 1.84% and 3.88%; in [14], -6.28% and 0.77%; in test [15], -3.71% and 3.63%; in test [16], -0.37% and 2.86%; in test [17], 14.1% and 4.3%; in test [18] it was 0.39% and 2.71%. The inhibition was 9.24% and 2.58% in [19]; 0.26% and 3.84% in [20].
Take `COc1cccc(Nc2nccc(-c3cnn4ncccc34)n2)c1`: the inhibition was 25.3% in test [1]; 14.3% in [2]; 49.3% in [3]; 6.1% in [4]; 47.1% in [5]; 12.6% in [6]. The inhibition in [7] came out at 80.7%; in test [8], 26.4%; in test [9], 64.1%; in [10], 23.9%; in test [11], 70%; in [12] it was 0.08%. Also, the inhibition in test [13] was 4.45%; in [14], 28.5%; in test [15], 86.6%; in [16], 1.21%; in test [17], 17.1%; in test [18], 3.16%. Besides, the inhibition amounted to 22.6% in test [19] and 2.74% in test [20].
`OCCCNc1nccc(-c2c(-c3ccc(F)cc3)nn3cc(C(F)(F)F)ccc23)n1`: the inhibition in test [1] came to 6.98%; in test [2], 10.9%; in [3], 15.3%; in test [4], 2.53%; in test [5], 5.03%; in [6], 4.67%. Besides, the inhibition was 6.04% in test [7]; 0.23% in test [8]; 6.06% in test [9]; 6.16% in [10]; 14.4% in [11]; 0.71% in [12]. The inhibition in test [13] worked out at 1.35%; in test [14], 3.13%; in test [15], 7.75%; in test [16] it was 4.24%; in test [17] it was 11.4%; in test [18] it was 1.59%. In addition, the inhibition in [19] was 3.05%; in [20] it was 6.39%.

A word on the inhibition: it is the change of the read-out against control, counted positive when it falls.

For the origin of these results see ChEMBL document CHEMBL1961873, “Compounds: GSK PKIS; Assays: Nanosyn kinase panel” (2012).
